Laboratory results as given in PubChem BioAssay (NCATS).
Inconclusive results are not listed. The source made the active and inactive calls. Calls come from the whole dose curve; as a rule, active = well fitted curve in the direction sought with a large enough effect; inconclusive = small, poorly fitted or top-dose-only effect, or another doubt; inactive = no such curve, though single readings can be large; an effect the other way counts as inactive or inconclusive.

Assay: qHTS of pediatric cancer cell lines to identify multiple opportunities for drug repurposing: Confirmatory screen for BT-37 cells (AID 1347117);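 note: viability measured after 48 h of compound exposure; nearly all actives have a fitted effect of over 55% in size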
Details: BT-37 pediatric cancer cells, viability; series mostly up to 45.9 µM; activity change, negative = cytotoxic: at the top concentration
Procedure, shortened: (§1)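 Cells (500-1,000/well) rested 5 h, then received compounds for 48 h; metabolically active cells were measured by CellTiter-Glo luminescence. Final concentrations spanned up to 46 µM (MIPE, 11-point) or 0.59 nM-46 µM (NPC, 8-point) in primary screens, 11-point in follow-ups.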
Potency is the fitted concentration of half-maximal effect.

Row | Structure (SMILES) | Potency
1 | Cc1cc(C(=O)N2CCN(c3cccc(Cl)c3)CC2)n(-c2ccccc2)n1 | 5.22 µM (active)
2 | O=C(Nc1ncc(-c2cc(C(F)F)nn2-c2c(Cl)cccc2Cl)s1)C1CC1 | 1.04 µM (active)
3 | Nc1ccn([C@@H]2O[C@H](CO)[C@H](O)C2(F)F)c(=O)n1 | 0.0074 µM (active)
4 | Cc1nc(N)ncc1-c1nc(N2CCOCC2)c2sc(C(C)(C)O)cc2n1 | 8.27 µM (active)
5 | COc1ccc(OC)c(-c2nnc3ccc(-c4ccc(OC)c(O[C@@H]5CCOC5)c4)nn23)c1 | 7.37 µM (active)

Assay: qHTS of pediatric cancer cell lines to identify multiple opportunities for drug repurposing: Confirmatory screen for control Hh wild type fibroblast cells (AID 1347121); note: nearly all actives have a fitted effect of over 70% in size;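 for activity, negative = cytotoxic: plate controls were DMSO for no effect and bortezomib for full effect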
Details: viability qHTS; series mostly up to 45.9 µM; activity, negative = cytotoxic: at the top concentration
Procedure, shortened: as §1

Row | Structure (SMILES) | activity, negative = cytotoxic | Potency
6 | Cc1ccc(C(=O)Nc2ccc(CN3CCN(C)CC3)c(C(F)(F)F)c2)cc1C#Cc1cnc2cccnn12 | 7.02% (inactive) | –
7 | Cc1cc(C(=O)N2CCN(c3cccc(Cl)c3)CC2)n(-c2ccccc2)n1 | 14.1% (inactive) | –
8 | CC(C)CC(=O)Nc1n[nH]c2c1CN(C(=O)C1CCN(C)CC1)C2(C)C | 1.82% (inactive) | –
9 | Cc1ccc2nc(NC(=O)CSc3nc4c(c(=O)n3-c3ccccc3)SCC4)sc2c1 | – | 14.7 µM (active)
10 | Cc1cc(Nc2cc(N3CCN(C)CC3)nc(Sc3ccc(NC(=O)C4CC4)cc3)n2)n[nH]1 | -6.57% (inactive) | –
11 | CN[C@H]1CCc2cc(OC)c(OC)c(OC)c2-c2ccc(OC)c(=O)cc21 | -2.68% (inactive) | –

Assay: qHTS of pediatric cancer cell lines to identify multiple opportunities for drug repurposing: Confirmatory screen for U-2 OS cells (AID 1347122); note: nearly all actives have a fitted effect of over 65% in size;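 for activity change, negative = cytotoxicity: plate controls were DMSO for no effect and bortezomib for full effect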
Details: U-2 OS osteosarcoma cell viability; series mostly up to 45.9 µM; activity change, negative = cytotoxicity: at the top concentration; outcome: at the top concentration
Procedure, shortened: as §1

Row | Structure (SMILES) | activity change, negative = cytotoxicity | Potency
12 | Cc1nc2ccc(CN(C)c3ccc(C(=O)N[C@@H](CCC(=O)O)C(=O)O)s3)cc2c(=O)[nH]1 | 20.7% (inactive) | –
13 | Cc1ccc(C(=O)Nc2ccc(CN3CCN(C)CC3)c(C(F)(F)F)c2)cc1C#Cc1cnc2cccnn12 | – | 2.93 µM (active)
14 | Cc1cc(C(=O)N2CCN(c3cccc(Cl)c3)CC2)n(-c2ccccc2)n1 | – | 3.29 µM (active)
15 | Nc1cc(C(F)(F)F)c(-c2cc(N3CCOCC3)nc(N3CCOCC3)n2)cn1 | – | 5.22 µM (active)
16 | O=C(Nc1ncc(-c2cc(C(F)F)nn2-c2c(Cl)cccc2Cl)s1)C1CC1 | – | 1.04 µM (active)
17 | CC(C)CC(=O)Nc1n[nH]c2c1CN(C(=O)C1CCN(C)CC1)C2(C)C | – | 16.5 µM (active)
18 | Nc1ccn([C@@H]2O[C@H](CO)[C@H](O)C2(F)F)c(=O)n1 | 19% (inactive) | –
19 | Cc1cc(Nc2cc(N3CCN(C)CC3)nc(Sc3ccc(NC(=O)C4CC4)cc3)n2)n[nH]1 | – | 9.27 µM (active)
20 | CN[C@H]1CCc2cc(OC)c(OC)c(OC)c2-c2ccc(OC)c(=O)cc21 | – | 0.208 µM (active)

Assay: qHTS of pediatric cancer cell lines to identify multiple opportunities for drug repurposing: Confirmatory screen for Rh41 cells (AID 1347123);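 note: 48 h compound exposure; nearly all actives have a fitted effect of over 60% in size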;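 for activity change, negative = cytotoxic: plate controls were DMSO for no effect and bortezomib for full effect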
Details: Rh41 rhabdomyosarcoma cells, viability/cytotoxicity qHTS; series mostly up to 45.9 µM; activity change, negative = cytotoxic: at the top concentration
Procedure, shortened: as §1

Row | Structure (SMILES) | activity change, negative = cytotoxic | Potency
21 | Cc1nc2ccc(CN(C)c3ccc(C(=O)N[C@@H](CCC(=O)O)C(=O)O)s3)cc2c(=O)[nH]1 | -37.3% (inactive) | –
22 | Cc1ccc(C(=O)Nc2ccc(CN3CCN(C)CC3)c(C(F)(F)F)c2)cc1C#Cc1cnc2cccnn12 | – | 0.585 µM (active)
23 | Nc1cc(C(F)(F)F)c(-c2cc(N3CCOCC3)nc(N3CCOCC3)n2)cn1 | – | 5.85 µM (active)
24 | O=C(Nc1ncc(-c2cc(C(F)F)nn2-c2c(Cl)cccc2Cl)s1)C1CC1 | – | 0.928 µM (active)
25 | CC(C)CC(=O)Nc1n[nH]c2c1CN(C(=O)C1CCN(C)CC1)C2(C)C | – | 1.31 µM (active)
26 | Nc1ccn([C@@H]2O[C@H](CO)[C@H](O)C2(F)F)c(=O)n1 | – | 0.0522 µM (active)
27 | Cc1ccc2nc(NC(=O)CSc3nc4c(c(=O)n3-c3ccccc3)SCC4)sc2c1 | – | 20.8 µM (active)
28 | Cc1cc(Nc2cc(N3CCN(C)CC3)nc(Sc3ccc(NC(=O)C4CC4)cc3)n2)n[nH]1 | – | 9.27 µM (active)
29 | COc1ccc(OC)c(-c2nnc3ccc(-c4ccc(OC)c(O[C@@H]5CCOC5)c4)nn23)c1 | – | 2.93 µM (active)

Assay: qHTS of pediatric cancer cell lines to identify multiple opportunities for drug repurposing: Confirmatory screen for RD cells (AID 1347124);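 note: cells exposed to compound for 48 h before viability readout; nearly all actives have a fitted effect of over 65% in size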
Details: RD rhabdomyosarcoma cell viability; series mostly up to 45.9 µM; activity change, negative = cytotoxic: at the top concentration
Procedure, shortened: as §1

Row | Structure (SMILES) | Potency
30 | Cc1ccc(C(=O)Nc2ccc(CN3CCN(C)CC3)c(C(F)(F)F)c2)cc1C#Cc1cnc2cccnn12 | 20.8 µM (active)
31 | Nc1cc(C(F)(F)F)c(-c2cc(N3CCOCC3)nc(N3CCOCC3)n2)cn1 | 5.85 µM (active)
32 | O=C(Nc1ncc(-c2cc(C(F)F)nn2-c2c(Cl)cccc2Cl)s1)C1CC1 | 0.827 µM (active)
33 | CC(C)CC(=O)Nc1n[nH]c2c1CN(C(=O)C1CCN(C)CC1)C2(C)C | 6.57 µM (active)
34 | Cc1nc(N)ncc1-c1nc(N2CCOCC2)c2sc(C(C)(C)O)cc2n1 | 1.17 µM (active)
35 | CN[C@H]1CCc2cc(OC)c(OC)c(OC)c2-c2ccc(OC)c(=O)cc21 | 0.104 µM (active)
36 | COc1ccc(OC)c(-c2nnc3ccc(-c4ccc(OC)c(O[C@@H]5CCOC5)c4)nn23)c1 | 11.7 µM (active)

Assay: qHTS of pediatric cancer cell lines to identify multiple opportunities for drug repurposing: Confirmatory screen for Rh18 cells (AID 1347125); note: nearly all actives have a fitted effect of over 55% in size; for activity change, negative = cytotoxic: % is set by controls: 0 for no effect and ±100 for the full control effect
Details: Rh18 rhabdomyosarcoma cells, viability; series mostly up to 45.9 µM; activity change, negative = cytotoxic: at the top concentration
Procedure, shortened: as §1

Row | Structure (SMILES) | activity change, negative = cytotoxic | Potency
37 | Cc1nc2ccc(CN(C)c3ccc(C(=O)N[C@@H](CCC(=O)O)C(=O)O)s3)cc2c(=O)[nH]1 | -6.75% (inactive) | –
38 | Cc1ccc(C(=O)Nc2ccc(CN3CCN(C)CC3)c(C(F)(F)F)c2)cc1C#Cc1cnc2cccnn12 | – | 10.4 µM (active)
39 | CC(C)CC(=O)Nc1n[nH]c2c1CN(C(=O)C1CCN(C)CC1)C2(C)C | -25.7% (inactive) | –
40 | Nc1ccn([C@@H]2O[C@H](CO)[C@H](O)C2(F)F)c(=O)n1 | – | 2.93 µM (active)
41 | Cc1ccc2nc(NC(=O)CSc3nc4c(c(=O)n3-c3ccccc3)SCC4)sc2c1 | -15% (inactive) | –
42 | Cc1nc(N)ncc1-c1nc(N2CCOCC2)c2sc(C(C)(C)O)cc2n1 | – | 1.65 µM (active)
43 | CN[C@H]1CCc2cc(OC)c(OC)c(OC)c2-c2ccc(OC)c(=O)cc21 | -22.2% (inactive) | –
44 | COc1ccc(OC)c(-c2nnc3ccc(-c4ccc(OC)c(O[C@@H]5CCOC5)c4)nn23)c1 | -24% (inactive) | –
